Consider 14 compounds from PubChem BioAssay (NCI).

“And” between values parts separate entries of the source, which are not always exact repeats. Identical values can stand only once. This is part of a sample that, as a whole, favours compounds with a hit. Of some 83,000 tested, about 20% had one in any assay.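 Cells were grown in 96-well plates and exposed to the test compound at a single concentration for 48 hours; results are reported as percent growth, with values below 10 considered active.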 The source made the active and inactive calls.

In this test the test system is MDA-MB-468 breast. Description: NCI-60 one-dose screen, 48 h (100 = growth as untreated, 0 = no growth, -100 = all killed). The following applies: 10 µM unless noted.
Regarding `Cc1nc2sc(C(=O)Nc3ccccc3)c(N)c2cc1C(O)c1ccccc1` (centres undefined), the growth is 3.45% (active). The same measure for `CCN1C(=O)N(CC)C2C1N=C(SC)N2/N=C/C=C/c1ccccc1OC` (centres undefined): 1.3% (active). The same measure for `CNC(=O)c1cc(Oc2ccc3nc(NC(C)=O)sc3c2)ccn1`: 100% (inactive); for `CCCCNc1nc(NC(C)(C)C)nc(NC(C)(C)C)n1`: 78.5% (inactive); for `CC(C)(C)n1cc(-c2ccnc(NCCNS(=O)(=O)c3cccc4ccccc34)c2)c(-c2cccc(O)c2)n1`: 46.2% (inactive). For `c1ccc(NCc2ccc3c(c2)OCO3)cc1`, the growth is 104% (inactive) and 97.7% (inactive). On to `CCOC(=O)C1=NN(c2ccccc2)C(=O)/C1=C\N1C(=O)CC(=O)NC1=S`, for which the growth is 114% (inactive). As for `COc1ccc(C(=O)Nc2ncc(Cc3ccc(Cl)cc3)s2)cc1`, the growth is 24.6% (inactive). The same measure for `O=C(Oc1ccccc1)C(Br)C(Br)c1ccccc1` (centres undefined): 56.7% (inactive); for `CCOc1cc2ncc(C#N)c(Nc3ccc(OCc4cccc(F)c4)c(Cl)c3)c2cc1NC(=O)CC1CCSS1` (centres undefined): -5.09% (active). Regarding `COc1cc(-c2nc3c(c(C)nc4c3nnn4-c3ccccc3)c(=O)o2)cc(OC)c1OC`, the growth was 110% (inactive). Take `CCc1n(Cc2ccc3ccccc3c2)c2ccccc2[n+]1Cc1ccc2ccccc2c1`: the growth is 5.98% (active). The same measure for `CC(C)(C)c1ccc(S(=O)(=O)N[C@H]2CC[C@H]3[C@@H]4CCc5cc(O)c([N+](=O)[O-])cc5[C@H]4CC[C@]23C)cc1`: 99.9% (inactive); for `CCn1cc(C(=O)O)c(=O)c2cc(F)c(N3CCN(S(=O)(=O)c4ccc(Cl)cc4Cl)CC3)cc21`: -1.55% (active).
